Screening results deposited in PubChem by National Center for Advancing Translational Sciences (NCATS).
Sampled rows, rich in hits. Any-hit rate of the full collection: about 2.4%.
Rango release inh – qHTS Assay for Inhibitors of RanGTP induced Rango (Ran-regulated importin-beta cargo) - Importin beta complex dissociation. Snurportin-1 (Homo sapiens) + GTP-binding nuclear protein Ran (Homo sapiens) + Importin …. hit rate 0.071% among 340,000. Biochemical FRET Rango-importin beta, RanGTP-induced dissociation. Potency, µM (doses to about 46.1 µM); calls by dose curve; further: nearly all actives have a fitted effect of over 45% in size
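Rango/importin beta premix (0.1/0.25 uM final), PBS + 1 mM DTT + 0.02% Tween-20 + 0.1% BSA; cpd 5 min RT; FRET pre-read; + RanGTP-RCC1 (0.6 uM Ran, 2 mM GTP, 0.2 uM RCC1); 45 min RT; FRET post-read, ex 430, em 486/530 nm.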
Tb PGK inh – qHTS Assay to Find Inhibitors of Phosphoglycerate Kinase | PGK/GAPDH coupled, Kinase-Glo luminescence, 60 min | Potency, µM (top dose mostly 57.5 µM), usual class: inhibitors | hit rate 0.043% among 380,000; further: nearly all actives have a fitted effect of over 60% in size
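Luminescent ATP detection (Kinase-Glo Plus) follows a 60-minute room-temperature incubation, with wells lacking PGK as controls. Buffer: 100 mM TEA (pH 7.6), 5 mM MgCl2, 0.01% Tween-20. Coupling enzyme GAPDH (100 nM final) supplies unstable 1,3-BPG in-well.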
ELG1 DNA repair – qHTS screen for small molecules that inhibit ELG1-dependent DNA repair in human embryonic kidney (HEK293T) cells expressing luciferase-tagged ELG1. HEK293T ELG1-luciferase reporter, luminescence, 16 h; DNA damage induced by 5-fluorouridine. hit rate 2.3% among 330,000. Potency, µM (top dose mostly 46.1 µM), most hits filed as inhibitors; further: nearly all actives have a fitted effect of over 55% in size
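Reporter activity after DNA damage by 5-fluorouridine is monitored. Compound-treated cells incubate 16 hr at 37 °C, then ONE-Glo is added for 30 min before luminescence reading.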
Tb PFK block – qHTS Assay to Find Inhibitors of T. brucei phosphofructokinase | ATP-dependent 6-phosphofructokinase (Trypanosoma brucei brucei), O15648 | T. brucei PFK, ADP-Glo luminescence | Potency, µM (titrated, usually from 57.5 µM), actives largely listed as inhibitors | hit rate 0.17% among 330,000 | AID 485367, 2010; further: nearly all actives have a fitted effect of over 60% in size
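Compounds were pin-transferred as a titration series up to 57 uM into substrate buffer (0.5 mM F6P, 0.1 mM ATP, pH 8.0), then 1.25 nM PFK was added and reactions ran 45 min before ADP-Glo detection.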
Rango complex inh – qHTS Assay for Inhibitors of Rango (Ran-regulated importin-beta cargo) - Importin beta complex formation; Importin subunit beta-1 (Homo sapiens), Q14974; Rango CFP/YFP FRET sensor + importin beta, 45 min; Potency, µM (top dose mostly 92.2 µM); hit rate 0.031% among 340,000; AID 540263, 2011; calls by dose curve; further: nearly all actives have a fitted effect of over 15% in size
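FRET biosensor Rango (snurportin 1 IBB between N-terminal EYFP and C-terminal Cerulean), 50 nM in PBS/1 mM DTT/0.02% Tween-20/0.1% BSA, preincubated 5 min RT with compound; 0.125 microM importin beta added, 45 min RT, CFP/YFP FRET ratio read.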
PKM2 activator – qHTS Assay for Activators of Human Muscle isoform 2 Pyruvate Kinase | Potency, µM (series often up to 57.5 µM), most hits filed as activators | purified PKM2, Kinase-Glo ATP luminescence, activation; response scale: 0% is enzyme alone, no compound | hit rate 0.34% among 260,000 | Pyruvate kinase PKM (Homo sapiens), P14618; further: nearly all actives have a fitted effect of over 55% in size
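Purified hPK-M2 (>95%) run at intermediate activity with 0.1 mM ADP and 0.5 mM PEP in 50 mM imidazole pH 7.2, KCl, MgCl2; 1 h room temperature. ATP formed read by Kinase-Glo luminescence; normalized to uninhibited and no-enzyme controls.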
ELG1 Luc conf – HTS assay for small molecules that inhibit ELG1-dependent DNA repair in human embryonic kidney (HEK293T) cells expressing luciferase-tagged ELG1: Hit Confirmation; shares compounds with ELG1 DNA repair; Potency, µM (series often up to 46.1 µM), most hits filed as inhibitors; HEK293T ELG1-luciferase levels, luminescence; cells co-treated with 5-fluorouridine; hit rate 68% among 670; further: nearly all actives have a fitted effect of over 55% in size
ELG1 MMS Luc – inhibits ELG1-dependent repair under MMS stimulation in HEK293T cells. shares compounds with ELG1 DNA repair. HEK293T luciferase-tagged ELG1 level, MMS stimulated. Potency, µM (titrated, usually from 46.1 µM), usual class: inhibitors. hit rate 53% among 670. AID 624249; further: nearly all actives have a fitted effect of over 60% in size
ELG1 5FU viab – qHTS screen for small molecules that inhibit ELG1-dependent DNA repair: Hit Confirmation with 5FU Viability | shares compounds with ELG1 DNA repair | cell viability with 5-FU, ELG1-dependent repair | Potency, µM (doses to about 46.1 µM), actives largely listed as cytotoxic | 670 tested, under 10 active;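 further: ELG1-luc HEK293T cells cotreated with 5-fluorouridine at 10 µM final; viability measured 16 h after compound addition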
ELG1 MMS cell – qHTS screen for small molecules that inhibit ELG1-dependent DNA repair: Hit Confirmation with MMS Viability | Cell viability with MMS, ELG1-dependent DNA repair | Potency, µM (highest dose often 46.1 µM), usual class: cytotoxic | shares compounds with ELG1 DNA repair | hit rate 33% among 670;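 further: ELG1-luc HEK293T cells co-treated with 10 µM MMS; viability read 16 h after compound addition; nearly all actives have a fitted effect of over 60% in size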
ELG1 unstim viab – qHTS screen for small molecules that inhibit ELG1-dependent DNA repair: Hit Confirmation with Unstimulated Viability Assay; shares compounds with ELG1 DNA repair; cell viability counter-screen, unstimulated, luminescence; Potency, µM (titrated, usually from 45.9 µM), most hits filed as cytotoxic; hit rate 8% among 900;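 further: compound exposure lasted 16 hours before reading; nearly all actives have a fitted effect of over 55% in size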
Each line names hits and unclear results; the compound was inactive in the other large screens (follow-up assays come after a bar, where shown). Unless noted, the call rests on the fitted dose curve; in most records, active means well fitted curve in the direction sought with a large enough effect; inconclusive means small, poorly fitted or top-dose-only effect, or another doubt; inactive means no such curve, though single readings can be large; an effect the other way counts as inactive or inconclusive.

CCN(CC)S(=O)(=O)c1cccc(-n2c(O)c(C=Nc3ccccc3C(=O)O)c3ccccc3c2=O)c1	ELG1 DNA repair 5.8µM, Rango complex inh inconclusive | ELG1 Luc conf 0.35µM | ELG1 MMS Luc 0.35µM | ELG1 5FU viab inactive | ELG1 MMS cell 0.4µM | ELG1 unstim viab 0.44µM
CCc1ccccc1OCC(=O)Nc1cc(S(=O)(=O)N(CC)CC)ccc1N1CCOCC1	ELG1 DNA repair 2.6µM (no result: PKM2 activator) | ELG1 Luc conf 4.4µM | ELG1 MMS Luc inactive | ELG1 5FU viab inconclusive | ELG1 MMS cell inactive | ELG1 unstim viab inconclusive
Nc1ccc2nc(CCCCCCCCc3nc4ccc(N)cc4[nH]3)[nH]c2c1	PKM2 activator inconclusive
O=C(NCc1ccccn1)C(=O)Nc1nc(C23CC4CC(CC(C4)C2)C3)cs1	none
CCOC(=O)c1c(C)[nH]c(C(=O)Nc2cc(OCC)c(N3CCOCC3)cc2OCC)c1C	ELG1 DNA repair 4.6µM (no result: PKM2 activator) | ELG1 Luc conf 5.6µM | ELG1 MMS Luc inactive | ELG1 5FU viab inconclusive | ELG1 MMS cell inactive | ELG1 unstim viab inactive
OCCN1CCN(c2ncnc3ccc(Br)cc23)CC1	ELG1 DNA repair 2.1µM | ELG1 Luc conf inconclusive | ELG1 MMS Luc inconclusive | ELG1 5FU viab inactive | ELG1 MMS cell inactive | ELG1 unstim viab inactive
